From the supplement of paper PMC10849652
The full data set covers some 7,900 targets. This sample favours those with a hit. About 0.6% of all pairs of compound and target were hits.

Tests used:
Assay in all cases: log2 fold change, soluble protein after heating vs DMSO (PISA); higher = thermal stabilisation; K562 cells, 10 uM, 30 min; active = over 0.2 and 3.5 SD of the protein, either way, in both replicates (recomputed)
[1] = compound: NC(=O)Nc1cc(-c2cccc(F)c2)sc1C(=O)N[C@H]1CCCNC1
Outline: (§1)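 Quantification of soluble protein used TMTpro 16plex LC-MS/MS, with channel sums equalised. Samples were the supernatant after 21,000xg for 90 min of pooled aliquots from K562 cells (2×10^6 cells/mL) treated with 10 μM compound for 30 min, heated for 3 min over 48°C-58°C, and extracted in PBS with 0.5% NP-40 at 4°C. Values, from duplicates, describe thermal stability against control samples on a log2 fold-change scale.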

[2] = compound: NC(=O)c1cnc(N[C@@H]2CCCC[C@@H]2N)nc1Nc1cccc(-n2nccn2)c1
Outline: as §1

[3] = compound: NC1(c2ccc(-c3nc4ccn5c(=O)[nH]nc5c4cc3-c3ccccc3)cc2)CCC1
Outline: as §1

[4] = compound: NCC(=O)Nc1ccc(-n2nc(C(F)(F)F)cc2-c2ccc3c(ccc4ccccc43)c2)cc1
Outline: as §1

entinostat = compound: Nc1ccccc1NC(=O)c1ccc(CNC(=O)OCc2cccnc2)cc1 [entinostat]
Outline: as §1

vorinostat = compound: O=C(CCCCCCC(=O)Nc1ccccc1)NO [vorinostat]
Outline: as §1

citarinostat = compound: O=C(CCCCCCNC(=O)c1cnc(N(c2ccccc2)c2ccccc2Cl)nc1)NO [citarinostat]
Outline: as §1

silmitasertib = compound: O=C(O)c1ccc2c(c1)nc(Nc1cccc(Cl)c1)c1ccncc12 [silmitasertib]
Outline: as §1

[5] = compound: O=C1NC(=O)C(c2cnc3ccccn23)=C1c1cn2c3c(cc(F)cc13)CN(C(=O)N1CCCCC1)CC2
Outline: as §1

[6] = compound: c1cc(OCCN2CCCCC2)cc(-c2n[nH]c3ccc(-c4nnc[nH]4)cc23)c1
Outline: as §1

entospletinib = compound: c1cn2cc(-c3ccc4cn[nH]c4c3)nc(Nc3ccc(N4CCOCC4)cc3)c2n1 [entospletinib]
Outline: as §1

Measured: log2 fold change

SEH1L isoform 1 (UniProt Q96EE3)
inactive: [1] 0.007 | [2] -0.027 | [3] -0.014 | [4] -0.004 | entinostat -0.04 | vorinostat 0.022 | citarinostat 0.064 | silmitasertib 0.076 | [5] -0.027 | [6] -0.065 | entospletinib 0.007

SERINC3 (UniProt Q13530)
Chain of UniProt Q13530 (Q13530 whole entry, looked up): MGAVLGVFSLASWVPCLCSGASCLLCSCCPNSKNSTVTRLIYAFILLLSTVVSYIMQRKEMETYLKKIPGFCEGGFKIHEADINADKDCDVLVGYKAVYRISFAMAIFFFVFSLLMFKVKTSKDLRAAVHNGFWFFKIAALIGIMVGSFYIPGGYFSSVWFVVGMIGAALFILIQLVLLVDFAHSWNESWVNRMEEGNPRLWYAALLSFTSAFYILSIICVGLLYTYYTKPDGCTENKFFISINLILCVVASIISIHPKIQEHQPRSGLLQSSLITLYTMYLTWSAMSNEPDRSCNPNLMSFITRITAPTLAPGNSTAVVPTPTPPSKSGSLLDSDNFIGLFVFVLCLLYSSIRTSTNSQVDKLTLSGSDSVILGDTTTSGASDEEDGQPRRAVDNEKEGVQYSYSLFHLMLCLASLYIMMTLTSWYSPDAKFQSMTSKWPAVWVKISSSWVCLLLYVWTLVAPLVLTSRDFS
inactive: [1] -0.111 | [2] -0.027 | [3] -0.195 | [4] -0.267 | entinostat -0.07 | vorinostat -0.044 | citarinostat -0.093 | silmitasertib 0.054 | [5] 0.018 | [6] -0.031 | entospletinib 0.01

RIPK1 (UniProt Q13546)
inactive: [1] 0.037 | [2] -0.06 | [3] -0.092 | [4] -0.009 | entinostat 0.088 | vorinostat -0.014 | citarinostat -0.006 | silmitasertib 0.025 | [5] 0.205 | [6] 0.047 | entospletinib 0.135

RPS18 (UniProt P62269)
inactive: [1] -0.032 | [2] 0.08 | [3] 0.122 | [4] 0.049 | entinostat -0.083 | vorinostat 0.023 | citarinostat -0.093 | silmitasertib 0 | [5] 0.069 | [6] -0.145 | entospletinib 0.094

RAB5C isoform 2 (UniProt P51148)
inactive: [1] 0.092 | [2] 0.041 | [3] 0.017 | [4] 0.051 | entinostat 0.007 | vorinostat -0.001 | citarinostat -0.004 | silmitasertib -0.009 | [5] 0.049 | [6] -0.028 | entospletinib -0.006

SETMAR (UniProt Q53H47)
active: citarinostat -0.629
inactive: [1] 0.11 | [2] -0.024 | [3] 0.05 | [4] -0.078 | entinostat -0.032 | vorinostat 0.004 | silmitasertib -0.064 | [5] -0.105 | [6] -0.255 | entospletinib 0.075

SETD3 (UniProt Q86TU7)
inactive: [1] -0.007 | [2] -0.019 | [3] -0.045 | [4] -0.002 | entinostat -0.02 | vorinostat -0.035 | citarinostat -0.015 | silmitasertib 0.007 | [5] -0.022 | [6] 0.031 | entospletinib 0.001

RUNX1 isoform 8 (UniProt Q01196)
inactive: [1] -0.027 | [2] 0.03 | [3] -0.092 | [4] 0.187 | entinostat -0.16 | vorinostat 0.321 | citarinostat -0.249 | silmitasertib 0.119 | [5] 0.082 | [6] 0.051 | entospletinib 0.116

RALA (UniProt P11233)
inactive: [1] -0.03 | [2] -0.019 | [3] 0.057 | [4] 0.004 | entinostat -0.064 | vorinostat 0.142 | citarinostat 0.082 | silmitasertib -0.021 | [5] 0.028 | [6] -0.028 | entospletinib -0.026

RRS1 (UniProt Q15050)
inactive: [1] 0.06 | [2] 0.143 | [3] 0.233 | [4] 0.211 | entinostat -0.087 | vorinostat -0.063 | citarinostat -0.081 | silmitasertib 0.291 | [5] 0.438 | [6] -0.107 | entospletinib 0.066

RSPRY1 (UniProt Q96DX4)
Chain of UniProt Q96DX4 (Q96DX4 whole entry, looked up): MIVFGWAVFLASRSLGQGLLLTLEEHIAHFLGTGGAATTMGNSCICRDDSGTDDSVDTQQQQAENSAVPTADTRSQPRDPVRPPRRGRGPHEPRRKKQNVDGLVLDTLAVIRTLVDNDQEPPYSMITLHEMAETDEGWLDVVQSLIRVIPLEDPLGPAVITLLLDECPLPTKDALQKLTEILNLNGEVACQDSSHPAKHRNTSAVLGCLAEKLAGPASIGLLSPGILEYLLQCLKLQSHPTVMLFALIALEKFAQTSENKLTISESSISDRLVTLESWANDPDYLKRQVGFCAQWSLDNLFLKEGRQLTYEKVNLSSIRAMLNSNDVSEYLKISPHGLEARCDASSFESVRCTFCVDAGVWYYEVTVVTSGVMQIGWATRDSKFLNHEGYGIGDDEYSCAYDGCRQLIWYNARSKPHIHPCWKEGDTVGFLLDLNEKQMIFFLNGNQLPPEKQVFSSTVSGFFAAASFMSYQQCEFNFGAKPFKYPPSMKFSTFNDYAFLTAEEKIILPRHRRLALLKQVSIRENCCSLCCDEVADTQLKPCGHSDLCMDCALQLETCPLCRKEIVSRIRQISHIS
inactive: [1] -0.054 | [2] 0.051 | [3] -0.104 | [4] 0.061 | entinostat -0.016 | vorinostat -0.02 | citarinostat -0.075 | silmitasertib 0.028 | [5] -0.072 | [6] -0.008 | entospletinib -0.023

RRP36 (UniProt Q96EU6)
Chain of UniProt Q96EU6 (Q96EU6 whole entry, looked up): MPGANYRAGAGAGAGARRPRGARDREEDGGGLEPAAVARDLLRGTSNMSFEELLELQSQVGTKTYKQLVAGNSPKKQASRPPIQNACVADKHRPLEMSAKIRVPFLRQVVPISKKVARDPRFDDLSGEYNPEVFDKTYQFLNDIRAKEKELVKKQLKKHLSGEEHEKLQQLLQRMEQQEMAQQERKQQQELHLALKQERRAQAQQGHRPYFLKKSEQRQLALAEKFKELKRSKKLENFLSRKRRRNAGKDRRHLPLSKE
inactive: [1] 0.115 | [2] 0.108 | [3] 0.271 | [4] 0.098 | entinostat -0.073 | vorinostat -0.024 | citarinostat -0.04 | silmitasertib 0.143 | [5] 0.264 | [6] -0.118 | entospletinib 0.118

RNPS1 (UniProt Q15287)
inactive: [1] -0.019 | [2] -0.39 | [3] 0.097 | [4] 0.031 | entinostat -0.06 | vorinostat 0.024 | citarinostat 0.038 | silmitasertib -0.111 | [5] -0.018 | [6] -0.146 | entospletinib 0.064

RPS6KA1 isoform 2 (UniProt Q15418)
inactive: [1] -0.131 | [2] -0.242 | [3] -0.205 | [4] -0.096 | entinostat 0.06 | vorinostat 0.109 | citarinostat 0.058 | silmitasertib -0.08 | [5] -0.099 | [6] -0.32 | entospletinib 0.026

SCG3 (UniProt Q8WXD2)
Chain of UniProt Q8WXD2 (Q8WXD2 whole entry, looked up): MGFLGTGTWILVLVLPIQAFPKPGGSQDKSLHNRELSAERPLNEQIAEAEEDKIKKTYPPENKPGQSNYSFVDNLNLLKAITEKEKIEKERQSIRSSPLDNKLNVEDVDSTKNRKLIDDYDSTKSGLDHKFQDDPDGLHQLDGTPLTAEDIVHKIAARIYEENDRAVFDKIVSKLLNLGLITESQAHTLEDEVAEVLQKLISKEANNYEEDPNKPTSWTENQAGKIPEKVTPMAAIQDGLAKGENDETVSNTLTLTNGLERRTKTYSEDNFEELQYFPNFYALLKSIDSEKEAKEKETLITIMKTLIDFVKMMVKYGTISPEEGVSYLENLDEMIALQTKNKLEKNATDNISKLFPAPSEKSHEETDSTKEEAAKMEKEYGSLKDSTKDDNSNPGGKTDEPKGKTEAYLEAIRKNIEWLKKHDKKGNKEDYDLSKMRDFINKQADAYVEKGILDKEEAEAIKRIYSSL
inactive: [1] 0.028 | [2] -0.051 | [3] 0.114 | [4] 0.061 | entinostat 0.009 | vorinostat 0.025 | citarinostat -0.015 | silmitasertib -0.029 | [5] 0.018 | [6] -0.098 | entospletinib 0.091

RPP14 (UniProt O95059)
Chain of UniProt O95059 (O95059 whole entry, looked up): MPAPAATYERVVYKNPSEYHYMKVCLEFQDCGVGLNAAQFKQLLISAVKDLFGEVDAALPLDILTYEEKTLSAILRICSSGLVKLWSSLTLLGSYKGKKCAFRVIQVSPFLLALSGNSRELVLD
inactive: [1] 0.063 | [2] -0.006 | [3] -0.003 | [4] 0.138 | entinostat -0.065 | vorinostat -0.033 | citarinostat 0.051 | silmitasertib 0.06 | [5] 0.027 | [6] -0.107 | entospletinib -0.066

RRAGC (UniProt Q9HB90)
Chain of UniProt Q9HB90 (Q9HB90 whole entry, looked up): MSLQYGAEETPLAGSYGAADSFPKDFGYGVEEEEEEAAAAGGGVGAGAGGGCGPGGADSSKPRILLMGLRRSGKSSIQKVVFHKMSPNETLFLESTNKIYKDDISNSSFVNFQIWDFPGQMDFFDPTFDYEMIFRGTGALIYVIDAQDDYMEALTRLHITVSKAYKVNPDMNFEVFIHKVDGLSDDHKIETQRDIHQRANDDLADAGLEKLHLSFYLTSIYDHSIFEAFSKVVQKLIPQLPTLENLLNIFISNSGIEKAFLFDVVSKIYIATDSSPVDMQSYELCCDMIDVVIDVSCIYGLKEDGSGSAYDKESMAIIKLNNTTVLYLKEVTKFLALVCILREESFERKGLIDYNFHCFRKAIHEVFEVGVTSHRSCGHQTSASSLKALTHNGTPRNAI
active: [3] -0.265
inactive: [1] -0.001 | [2] -0.091 | [4] -0.069 | entinostat -0.004 | vorinostat -0.015 | citarinostat 0.041 | silmitasertib 0.014 | [5] 0.011 | [6] -0.027 | entospletinib 0.021

RBM39 (UniProt Q14498)
inactive: [1] -0.141 | [2] -0.079 | [3] 0.023 | [4] -0.152 | entinostat 0.02 | vorinostat 0.062 | citarinostat 0.105 | silmitasertib -0.083 | [5] 0.049 | [6] -0.144 | entospletinib -0.125

RIOK2 (UniProt Q9BVS4)
active: [2] 0.351
inactive: [1] -0.008 | [3] 0.04 | [4] 0.027 | entinostat -0.041 | vorinostat -0.044 | citarinostat -0.067 | silmitasertib 0.018 | [5] 0.086 | [6] -0.071 | entospletinib 0.105

SH3PXD2B (UniProt A1X283)
Chain of UniProt A1X283 (A1X283 whole entry, looked up): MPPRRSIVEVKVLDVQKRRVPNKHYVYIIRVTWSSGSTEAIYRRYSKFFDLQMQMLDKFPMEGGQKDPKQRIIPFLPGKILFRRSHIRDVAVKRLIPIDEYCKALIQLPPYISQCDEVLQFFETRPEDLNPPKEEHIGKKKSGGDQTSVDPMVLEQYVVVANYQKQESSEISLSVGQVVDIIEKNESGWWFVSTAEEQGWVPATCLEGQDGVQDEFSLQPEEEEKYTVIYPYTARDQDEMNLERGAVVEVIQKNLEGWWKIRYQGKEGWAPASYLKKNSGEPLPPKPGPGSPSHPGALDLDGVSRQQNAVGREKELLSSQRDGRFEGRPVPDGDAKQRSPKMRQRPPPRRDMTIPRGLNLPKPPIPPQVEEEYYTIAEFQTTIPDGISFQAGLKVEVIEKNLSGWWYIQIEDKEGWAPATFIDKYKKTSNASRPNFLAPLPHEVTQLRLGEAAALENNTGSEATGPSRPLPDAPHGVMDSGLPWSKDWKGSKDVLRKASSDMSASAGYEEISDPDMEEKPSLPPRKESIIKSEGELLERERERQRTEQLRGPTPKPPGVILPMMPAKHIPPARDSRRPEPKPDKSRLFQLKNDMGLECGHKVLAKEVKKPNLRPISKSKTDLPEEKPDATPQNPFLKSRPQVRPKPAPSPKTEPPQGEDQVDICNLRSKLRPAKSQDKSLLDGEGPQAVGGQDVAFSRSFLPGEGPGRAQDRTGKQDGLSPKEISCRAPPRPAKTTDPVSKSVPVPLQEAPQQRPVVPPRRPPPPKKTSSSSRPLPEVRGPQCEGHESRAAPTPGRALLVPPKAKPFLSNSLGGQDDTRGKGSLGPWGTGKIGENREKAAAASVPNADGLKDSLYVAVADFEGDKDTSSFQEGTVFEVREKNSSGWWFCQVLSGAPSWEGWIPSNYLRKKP
inactive: [1] 0.066 | [2] 0.248 | [3] -0.082 | [4] 0.052 | entinostat -0.056 | vorinostat -0.128 | citarinostat 0.032 | silmitasertib -0.108 | [5] 0.009 | [6] 0.026 | entospletinib -0.131

RABGGTA (UniProt Q92696)
Chain of UniProt Q92696 (Q92696 whole entry, looked up): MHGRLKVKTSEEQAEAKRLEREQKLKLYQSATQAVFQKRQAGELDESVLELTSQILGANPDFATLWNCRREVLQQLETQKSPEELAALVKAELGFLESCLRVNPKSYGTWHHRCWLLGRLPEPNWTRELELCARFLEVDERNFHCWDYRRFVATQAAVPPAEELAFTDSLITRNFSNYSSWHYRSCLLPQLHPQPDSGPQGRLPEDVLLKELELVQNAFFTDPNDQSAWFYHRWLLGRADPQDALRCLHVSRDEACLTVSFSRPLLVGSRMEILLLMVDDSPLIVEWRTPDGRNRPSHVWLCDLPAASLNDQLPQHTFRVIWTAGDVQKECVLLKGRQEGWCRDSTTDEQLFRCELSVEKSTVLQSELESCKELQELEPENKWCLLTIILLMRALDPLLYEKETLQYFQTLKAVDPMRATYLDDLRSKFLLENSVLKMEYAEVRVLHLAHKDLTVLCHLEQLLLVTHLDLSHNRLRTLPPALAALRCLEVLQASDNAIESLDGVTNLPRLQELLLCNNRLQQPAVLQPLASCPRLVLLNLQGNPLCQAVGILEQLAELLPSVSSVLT
inactive: [1] 0.034 | [2] -0.008 | [4] 0.051 | entinostat -0.05 | vorinostat 0.005 | citarinostat 0.038 | silmitasertib 0.008 | [5] 0.003 | [6] 0.027 | entospletinib -0.013
active: [3] -0.257

SLC18B1 (UniProt Q6NT16)
Chain of UniProt Q6NT16 (Q6NT16 whole entry, looked up): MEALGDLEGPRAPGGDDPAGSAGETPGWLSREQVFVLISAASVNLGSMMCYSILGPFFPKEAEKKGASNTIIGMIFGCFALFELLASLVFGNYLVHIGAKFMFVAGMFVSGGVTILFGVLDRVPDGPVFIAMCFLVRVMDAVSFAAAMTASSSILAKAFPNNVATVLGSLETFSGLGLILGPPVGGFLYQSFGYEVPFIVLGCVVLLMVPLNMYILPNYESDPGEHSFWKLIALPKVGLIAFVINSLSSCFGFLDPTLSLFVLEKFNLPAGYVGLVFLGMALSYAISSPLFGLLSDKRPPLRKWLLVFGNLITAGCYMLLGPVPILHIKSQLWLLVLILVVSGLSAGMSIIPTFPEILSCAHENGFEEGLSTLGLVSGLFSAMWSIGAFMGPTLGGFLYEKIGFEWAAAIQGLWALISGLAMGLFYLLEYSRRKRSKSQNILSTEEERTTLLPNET
inactive: [1] -0.003 | [2] 0.022 | [3] -0.093 | [4] -0.025 | entinostat 0.038 | vorinostat -0.162 | citarinostat 0.019 | silmitasertib 0.076 | [5] 0.044 | [6] -0.044 | entospletinib 0.027

RPS4X (UniProt P62701)
inactive: [1] 0.088 | [2] 0.095 | [3] 0.216 | [4] 0.088 | entinostat -0.048 | vorinostat 0.005 | citarinostat -0.104 | silmitasertib 0.014 | [5] 0.126 | [6] -0.204 | entospletinib 0.082

RETREG3 (UniProt Q86VR2)
Chain of UniProt Q86VR2 (Q86VR2 whole entry, looked up): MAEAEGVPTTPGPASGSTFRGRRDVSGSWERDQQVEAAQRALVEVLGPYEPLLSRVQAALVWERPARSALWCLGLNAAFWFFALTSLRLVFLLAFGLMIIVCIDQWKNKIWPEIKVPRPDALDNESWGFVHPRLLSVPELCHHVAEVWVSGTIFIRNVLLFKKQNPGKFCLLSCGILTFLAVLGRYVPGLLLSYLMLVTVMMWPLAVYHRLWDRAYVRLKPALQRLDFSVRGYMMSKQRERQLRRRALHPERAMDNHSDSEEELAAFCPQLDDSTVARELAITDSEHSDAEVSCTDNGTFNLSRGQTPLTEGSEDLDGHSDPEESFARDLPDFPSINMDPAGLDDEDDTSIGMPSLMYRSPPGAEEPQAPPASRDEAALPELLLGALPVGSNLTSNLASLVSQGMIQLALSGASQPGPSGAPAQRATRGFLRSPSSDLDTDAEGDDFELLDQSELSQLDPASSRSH
inactive: [1] 0.046 | [2] -0.033 | [3] -0.047 | [4] 0.048 | entinostat 0.007 | vorinostat -0.045 | citarinostat 0.003 | silmitasertib 0.04 | [5] -0.086 | [6] -0.03 | entospletinib 0.015

SCO2 (UniProt O43819)
Chain of UniProt O43819 (O43819 whole entry, looked up): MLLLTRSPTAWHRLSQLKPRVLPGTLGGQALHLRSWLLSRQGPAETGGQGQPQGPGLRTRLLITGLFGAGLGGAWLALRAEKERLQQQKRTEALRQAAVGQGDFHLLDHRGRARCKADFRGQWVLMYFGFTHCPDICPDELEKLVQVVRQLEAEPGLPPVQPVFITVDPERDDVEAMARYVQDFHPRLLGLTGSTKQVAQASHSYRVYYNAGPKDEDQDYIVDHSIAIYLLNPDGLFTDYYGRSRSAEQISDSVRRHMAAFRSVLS
active: [1] -0.598
inactive: [2] -0.078 | [3] 0.015 | [4] 0.006 | entinostat -0.266 | vorinostat 0.011 | citarinostat -0.001 | silmitasertib -0.078 | [5] -0.092 | [6] 0.118 | entospletinib -0.118
